“And” between values parts separate entries of the source, which are not always exact repeats. Equal values may be shown once. This is part of a sample that, as a whole, favours compounds with a hit. Of some 79,000 tested, about 15% had one in any assay. More than one record can exist for a structure, and the calls need not agree. The source made the active and inactive calls. Rule as the data show it: active = growth inhibition above about 70%; inactive = the rest.
Assays:
[1] = NCI Yeast Anticancer Drug Screen. Data for the rad50 strain (AID 155);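 also: 0% = growth of vehicle-only cultures of the same strain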; settings: S. cerevisiae rad50 strain growth inhibition, stronger effect = higher value
Procedure, shortened: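 Cells are treated with compound, grown, and their growth is then scored against vehicle-only cultures of the same repair-deficient yeast strain.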

[2] = NCI Yeast Anticancer Drug Screen. Data for the mec2-1 strain (AID 157); settings: S. cerevisiae mec2-1 strain, stronger effect = higher value
Procedure, shortened: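 Mutant yeast (mec2-1) grown with compound; growth inhibition relative to vehicle control reported.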

[3] = NCI Yeast Anticancer Drug Screen. Data for the sgs1 mgt1 strain (AID 161);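 also: 0% = growth of cultures given vehicle only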; settings: S. cerevisiae sgs1 mgt1 strain, stronger effect = higher value
Procedure, shortened: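 Growth of a repair-deficient yeast mutant was monitored after compound treatment and expressed as inhibition relative to vehicle-treated cultures.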

[4] = NCI Yeast Anticancer Drug Screen. Data for the cln2 rad14 strain (AID 165);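 also: 0% = growth equal to vehicle treated cultures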; settings: S. cerevisiae cln2 rad14 strain, stronger effect = higher value
Procedure, shortened: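 Readout is yeast growth inhibition versus vehicle-treated controls, using a strain with cln2 and rad14 alterations exposed to compound.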

[5] = NCI Yeast Anticancer Drug Screen. Data for the bub3 strain (AID 167); settings: S. cerevisiae bub3 mutant strain, stronger effect = higher value
Procedure, shortened: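 Part of a panel of yeast mutants defective in DNA damage repair or cell cycle regulation. Each strain is grown with compound, and inhibition is calculated relative to solvent-treated cultures.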

[6] = NCI Yeast Anticancer Drug Screen. Data for the mlh1 rad18 strain (AID 175); settings: S. cerevisiae mlh1 rad18 strain growth inhibition, stronger effect = higher value
Procedure, shortened: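 Genetically defined yeast (DNA repair-deficient) exposed to compounds; growth inhibition determined relative to vehicle.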

[7] = at 5.0 µM (retest, dose inferred, filed as 0.5)
[8] = at 50.0 µM (retest, dose inferred, filed as 5.0)

SMILES | growth inhibition [1, 7] | growth inhibition [1, 8] | growth inhibition ([1]; at 50.0 µM) | growth inhibition [2, 7] | growth inhibition [2, 8] | growth inhibition ([2]; at 50.0 µM) | growth inhibition [3, 7] | growth inhibition [3, 8] | growth inhibition ([3]; at 50.0 µM) | growth inhibition [4, 7] | growth inhibition [4, 8] | growth inhibition ([4]; at 50.0 µM) | growth inhibition [5, 7] | growth inhibition [5, 8] | growth inhibition ([5]; at 50.0 µM) | growth inhibition [6, 7] | growth inhibition [6, 8] | growth inhibition ([6]; at 50.0 µM)
COC(=O)c1ccc(O)c(OC)c1 | -1% (inactive) | -5% (inactive) | -25.2% (inactive) | 1% (inactive) | -3% (inactive) | -2.35% (inactive) | 0% (inactive) | -1% (inactive) | -8.9% (inactive) | -2% (inactive) | 2% (inactive) | 28.1% (inactive) | 12% (inactive) | 27% (inactive) | 12.8% (inactive) | -4% (inactive) | -3% (inactive) | 9.5% (inactive)
O[Si](c1ccccc1)(c1ccccc1)c1ccccc1.O[Si](c1ccccc1)(c1ccccc1)c1ccccc1.O[Si](c1ccccc1)(c1ccccc1)c1ccccc1.[O]=[V] | 58% (inactive) | 64% (inactive) | 62.1% (inactive) | 37% (inactive) | 50% (inactive) | 67% (inactive) | 46% (inactive) | 58% (inactive) | 70.3% (active) | 15% (inactive) | 31% (inactive) | 27.1% (inactive) | 63% (inactive) | 62% (inactive) | 43.4% (inactive) | 53% (inactive) | 58% (inactive) | 72.6% (active)
O=[N+]([O-])C1=C(c2ccccc2)SC=C(c2ccccc2)S1 | 6% (inactive) and -1% (inactive) | 13% (inactive) and -6% (inactive) | 24% (inactive) and 71.5% (active) | -6% (inactive) and 10% (inactive) | -3% (inactive) and 1% (inactive) | 13.4% (inactive) and 82.9% (active) | 3% (inactive) and 22% (inactive) | -1% (inactive) and -5% (inactive) | 31.6% (inactive) and 84.7% (active) | 18% (inactive) and 1% (inactive) | 64% (inactive) and -4% (inactive) | 54.9% (inactive) and 89.1% (active) | 48% (inactive) and 50% (inactive) | 80% (active) and 28% (inactive) | 12.4% (inactive) and 84.8% (active) | -9% (inactive) and 17% (inactive) | -10% (inactive) and -3% (inactive) | 57.5% (inactive) and 85.9% (active)
Cc1c(-c2ccccc2)ccnc1/C=N/NC(N)=S | 29% (inactive) | 42% (inactive) | 48.1% (inactive) | 9% (inactive) | 53% (inactive) | 79% (active) | 43% (inactive) | 58% (inactive) | 65.7% (inactive) | 39% (inactive) | 39% (inactive) | 54.4% (inactive) | 49% (inactive) | 45% (inactive) | 80.7% (active) | 18% (inactive) | 36% (inactive) | 82% (active)
Clc1ccc(/C=C/c2ccccn2)c(Cl)c1 | 3% (inactive) | 43% (inactive) | -14.9% (inactive) and 12.1% (inactive) | -3% (inactive) | 12% (inactive) | 6.2% (inactive) and 3.7% (inactive) | -2% (inactive) | 5% (inactive) | -23.1% (inactive) and 58% (inactive) | -6% (inactive) | -4% (inactive) | -0.55% (inactive) and 20.8% (inactive) | 51% (inactive) | 10% (inactive) | -9.75% (inactive) and 4% (inactive) | 1% (inactive) | 11% (inactive) | -47.5% (inactive) and 31% (inactive)
COc1ccc(-c2c(C#N)c(-c3ccc(C)cc3)n(NS(=O)(=O)c3ccccc3)c(=O)c2C#N)cc1 | 94% (active) | 97% (active) | 40.5% (inactive) | 42% (inactive) | 94% (active) | 49.8% (inactive) | 41% (inactive) | 75% (active) | 50.8% (inactive) | 49% (inactive) | 58% (inactive) | 66% (inactive) | 47% (inactive) | 56% (inactive) | 39.6% (inactive) | 91% (active) | 95% (active) | 43% (inactive)
c1ccc(C2=NC(c3ccccc3)=NS(S3=NC(c4ccccc4)=NC(c4ccccc4)=N3)=N2)cc1 (centres undefined) | 27% (inactive) | 94% (active) | 74.7% (active) | 5% (inactive) | 98% (active) | 75.2% (active) | 20% (inactive) | 98% (active) | 82.7% (active) | 20% (inactive) | 94% (active) | 43% (inactive) | 30% (inactive) | 97% (active) | 38% (inactive) | 18% (inactive) | 97% (active) | 92.3% (active)
CCCC1=CCCC1 | 2% (inactive) | 8% (inactive) | 91.1% (active) | 2% (inactive) | -6% (inactive) | 92.5% (active) | -1% (inactive) | 1% (inactive) | 50.9% (inactive) | 0% (inactive) | 2% (inactive) | 50% (inactive) | 1% (inactive) | 1% (inactive) | 96.8% (active) | 0% (inactive) | 5% (inactive) | 50.2% (inactive)
